# From PubChem BioAssay AID1159580 (chemical genetic matrix, 2015)
# The campaign covered roughly 5,500 compounds. About 2,000 (36%) were called active. Another 18% or so got no clear call; they are omitted. Some of the results follow. A number with no mark means an inactive call. Rule as the data show it: active = normalized growth mostly below about 0.91 (no sharp cut-off); inconclusive = no clear call, values can overlap the other calls; inactive = mostly above about 0.92.
# Assay: chemical genetic growth profiling, strain panel (AID 1159580);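 also: tested at 20 µM; growth read once vehicle control cultures reached saturation at 30 °C; 1 = growth at the plate median or of vehicle wells; lower values mean less growth of the strain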
# Settings: S. cerevisiae deletion strains, growth OD
smiles,measurement,setting,value
CCCCCCNC(=O)NCCCCCC,normalized growth,"locus YAL013W, strain DEP1, active compounds read low",0.958
same,normalized growth,"locus YBR229C, strain ROT2, active compounds read low",0.931
same,normalized growth,"locus YDL101C, strain DUN1, active compounds read low",0.983
same,normalized growth,"locus YDL134C, strain PPH21, active compounds read low",0.925
same,normalized growth,"locus YDR150W, strain NUM1, active compounds read low",0.931
same,normalized growth,"locus YEL061C, strain CIN8, active compounds read low",0.939
same,normalized growth,"locus YGR078C, strain PAC10, active compounds read low",0.933
same,normalized growth,"locus YHR030C, strain SLT2, active compounds read low",0.858
same,normalized growth,"locus YHR087W, strain rtc3, active compounds read low",0.955
same,normalized growth,"locus YJR043C, strain POL32, active compounds read low",0.942
same,normalized growth,"locus YJR075W, strain HOC1, active compounds read low",0.894
same,normalized growth,"locus YLR039C, strain RIC1, active compounds read low",0.76 (active)
same,normalized growth,"locus YLR058C, strain SHM2 (second series), active compounds read low",0.933 (active)
same,normalized growth,"locus YLR085C, strain ARP6, active compounds read low",0.881
same,normalized growth,"locus YLR262C, strain YPT6, active compounds read low",0.723 (active)
same,normalized growth,"locus YML094W, strain GIM5, active compounds read low",0.991
same,normalized growth,"locus YMR219W, strain ESC1, active compounds read low",0.924 (active)
same,normalized growth,"locus YMR263W, strain SAP30, active compounds read low",0.98
same,normalized growth,"locus YNL153C, strain GIM3, active compounds read low",0.986
same,normalized growth,"locus YNL298W, strain CLA4 (second series), active compounds read low",0.991
same,normalized growth,"locus YNL322C, strain KRE1, active compounds read low",0.914 (active)
same,normalized growth,"locus YNR030W, strain Alg12, active compounds read low",0.918
same,normalized growth,"locus YOL006C, strain TOP1, active compounds read low",0.858
same,normalized growth,"locus YPL055C, strain LGE1, active compounds read low",0.959
same,normalized growth,"locus YPL241C, strain CIN2, active compounds read low",0.982
same,normalized growth,"locus YPR135W, strain CTF4, active compounds read low",0.824
